Pf Dd2 inh = blocks in vitro growth of P. falciparum Dd2; P. falciparum Dd2 growth, SYBR Green, 72 h; hit rate 4.3% among 120,000; Potency, µM (series often up to 28.9 µM), without a hit: at the top dose activity, negative = inhibition, hits mostly inhibitors; AID 1347417; active = well fitted inhibition curve with a large enough effect;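 also: plate controls were DMSO vehicle for no effect and reference drug for full effect; nearly all actives have a fitted effect of over 65% in size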
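Readout: SYBR Green fluorescence, 485 nm excitation, 535 nm emission, after ~16 h lysis at 37C. Before that, Dd2-infected red cells (2.5% hematocrit) grew 72 h with compound, 29 uM top final concentration.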
* marks the source's active call; other numbers are inactive results; i = inactive; [ ] = another dose, or the depositor's remark. The full list was thinned out, with hits kept by preference. Potency is read from the fitted curve at half-maximal effect.

SMILES	Pf Dd2 inh
Cc1ccc(S(=O)(=O)c2nnn3c2nc(NC(C)C)c2cc(Cl)ccc23)cc1C	7%
Cc1noc([C@@H]2CN(C(=O)CC(C)C)C[C@H]2CO)n1	7%
Cc1cnc(CC2CCCN(C(=O)CCc3c[nH]c4ccccc34)C2)n1C(C)C (stereo not drawn)	4.5µM*
CC(C)NC(=O)N1CCC(O)(c2csc(CN3CCN(C)CC3)n2)CC1	11%[44.1 µM]
O=C(NC1CCN(c2cc(-c3ccccc3)[nH]n2)CC1)c1ccsc1	i
Cc1cccc(Cn2c(=O)n(CC3CCC(C(=O)NC(C)C)CC3)c(=O)c3sccc32)c1 (stereo not drawn)	-5%
CC(C)c1ccc(NC(=O)c2ccc(F)c(S(=O)(=O)N3CCN(c4ccccc4F)CC3)c2)cc1	i
Cc1cccc(NC(=O)Cn2c(N(C)Cc3ccccc3)nc(C)cc2=O)c1	5µM*
O=C(Cn1ncc2ccccc2c1=O)NC1CCCc2c1[nH]c1c(Cl)cccc21 (stereo not drawn)	-5%
COCC1CN(C2CCC2)CC12CCN(C(=O)CCn1cc(C)cn1)CC2 (stereo not drawn)	-15%
Cc1ccsc1C(=O)NCCC1CCN(C(=O)Nc2cc(F)cc(F)c2)CC1	i
CC(=O)NCC(=O)N1Cc2ccccc2CC2(CCN(Cc3ccccc3)C2)C1 (stereo not drawn)	-18%
C1CCC2(CC1)C(OCC1CC1)CN2C1CCNCC1 (stereo not drawn)	4µM*
CN(C)CCNC(=O)c1ccc2nc(CCc3ccccc3)oc2c1	23%
CC1CCN(c2nc3ccc(C(=O)NCc4ccccc4)cc3s2)CC1	-27%
COc1ccc2[nH]cc(CCNC(=O)c3cnn(-c4ccc(C)cc4)c3C3CCN(C(=O)OC(C)(C)C)CC3)c2c1	3.2µM*
O=C(c1ccc(F)cc1)N1CCC(c2n[nH]c(=O)n2-c2ccccc2)CC1	19%
Cc1ccc([C@H]2CN(C(=O)c3[nH]nc(N)c3-c3ccccc3)C[C@@H]2N)o1	6%
COCCNC(=O)C1CCCN(C2CCN(C(=O)c3ccc(=O)[nH]n3)CC2)C1 (stereo not drawn)	9%
CCc1cccc(NC(=O)N(C)CC2CCOCC2)c1	-17%
O=C(NCC1CN(C(=O)c2cccc(Cl)c2)CC12CN(c1ccccc1)C2)C1CC1 (stereo not drawn)	i
CN1CCNc2cc(Nc3ccncc3)ncc2C1	52%[44.1 µM]
COc1ccc(C(CNC(=O)c2oc3ccccc3c2C)N2CCCCC2)cc1 (stereo not drawn)	24%
Cc1cc(C)cc(-c2ccccc2C=O)c1	-3%[44.1 µM]
COc1ccc(Cl)cc1C(=O)N1CCCN(c2cc(-c3ccc(Br)cc3)[nH]n2)CC1	-21%
SMILES	Pf Dd2 inh
O=C([C@@H]1C[C@H](Oc2ccccc2)CN1C(=O)c1ccc2ccccc2n1)N1CCOCC1	2%
Cn1cnc(S(=O)(=O)N2CCC3(CC2)N(CC2CC2)C(=O)CS3=O)c1 (stereo not drawn)	18%
COc1ccc(C(=O)NC2CCN(c3cn[nH]c(=O)c3)CC2)cc1F	-21%
Cc1n[nH]c(C)c1CCC(=O)NC1CCCc2c1[nH]c1ccc(F)cc21 (stereo not drawn)	-1%
COc1ccc(CN2C(=O)c3oc4ccccc4c(=O)c3C2c2ccc(O)c(OC)c2)cc1 (stereo not drawn)	-16%
CCOc1ccc(N2CC(c3nc(-c4cc(OC)c(OC)c(OC)c4)no3)CC2=O)cc1 (stereo not drawn)	36%
Cc1cn2nnc(C(=O)NCC3CCCCC3)c2c(=O)[nH]1	6.3µM*
CN(C)c1ccc(-c2nc3cnccn3c2Nc2cccc(C(F)(F)F)c2)cc1	8.9µM*
O=C(Nc1cccc(F)c1)N1CCOc2ccc(CN3CCc4ccccc4C3)cc2C1	2µM*
O=C(O)C[C@@H]1CCN(C(=O)NC2CCCCC2)C[C@@H]1CCN1CCN(c2ccc(F)cc2)CC1	-14%
Cc1ccc(N2CCC(N[C@@H]3CC[C@@H](N)C3)CC2)cc1Cl	13µM*
Cc1cccn2c(CN(C)CCc3cnn(C)c3)c(C(=O)N(C)CCc3ccccc3)nc12	i
O=C(NC(C(=O)NCc1ccco1)C1CCN(C(=O)C2CC2)CC1)c1ccccc1 (stereo not drawn)	10%
CCCCc1cc(C[C@@H]2C[C@H](NC(C)=O)C2(C)C)no1	i
COc1ccc(C(=O)NCCn2ccn3nc(-c4cc(C)ccc4C)cc3c2=O)c(OC)c1	-2%
COc1ccc(-n2ncc(C(=O)Nc3ccc(C)cc3Cl)c2C2CCN(C(=O)OC(C)(C)C)CC2)cc1	-7%
COCC1CN(C2CCC2)CC12CCN(C(=O)Cc1ccccc1F)CC2 (stereo not drawn)	5.6µM*
O=C(c1cc(C2CC2)[nH]n1)N1C[C@@H](CO)[C@H](c2ccccn2)C1	i
O=C(NCc1cccc(F)c1)c1ccc2nccn2c1	-12%[44.1 µM]
Cc1ccc(OCC(=O)Nc2ccc3nc(Nc4cccc(Cl)c4)cc(C)c3c2)cc1	36%
COc1ccc(CNc2cc3c(cn2)CN(C)CCN3C)cc1OC	i
COCCN1CCCCCC(O)c2cc(C(=O)NCC3CC3)ccc21 (stereo not drawn)	i
CC(C)Oc1cccc2c1c(NC(=O)C1CCOCC1)nn2C	-6%
Cc1noc(C)c1-c1cc(-c2ccccc2)cn2cncc12	5.6µM*
CC(C)NC(=O)N[C@H]1CCN2C(=O)c3cc(-c4ccsc4)ccc3NC(=O)[C@@H]2C1	13µM*
SMILES	Pf Dd2 inh
CN1CCN(C(=O)C[C@@H]2CCNC[C@@H]2Cc2cc(-c3ccccc3)on2)CC1	i
CCC1Oc2ccc(NC(=O)COc3ccccc3)cc2CN(Cc2cccc(OC)c2)C1=O (stereo not drawn)	-4%
CSc1cccc(NC(=O)Cn2c(N3CCCCC3)nc(C)c(C)c2=O)c1	i
Cn1nc2n(c1=O)CCN(Cc1ccc3c(c1)CCO3)CC2	-9%
CC(C)(C)CC(=O)N1CC[C@@H](CC(=O)O)[C@@H](CCN2CCOCC2)C1	4%[44.1 µM]
CCCn1ccnc1-c1c(-c2ccccc2)ncn1CC(O)COCC (stereo not drawn)	10%
COc1ccccc1C(O)c1nc(Nc2ccc(C(C)C)cc2)n[nH]1 (stereo not drawn)	i
COCC(=O)N1CCC(N2C[C@H](O)C[C@H]2C(=O)NC2CCCCC2)CC1	5%
O=C(C[C@@H]1O[C@H](CNC(=O)C2CCCC2)[C@@H](O)[C@H]1O)Nc1ccccc1	33%[44.1 µM]
COCCN(CCOC)CC[C@@H]1CC[C@H](O)[C@@H](C(=O)NC2CCCCC2)O1	-12%[44.1 µM]
NC(=O)c1cccnc1N1CCOC(CC(c2ccccc2)c2ccccc2)C1 (stereo not drawn)	7.9µM*
O=C(Cc1cccc(F)c1)N1CCC(c2n[nH]c(=O)n2Cc2ccc(F)cc2)CC1	-3%
CCN1c2cc(C(=O)Nc3ccc(Cl)c(F)c3)ccc2C(=O)N2CCCCC21 (stereo not drawn)	-24%
CC(C)NC(=O)C1=NOC2CN(C(=O)c3ccn(C)n3)CC12 (stereo not drawn)	7%
COc1ccc(C(=O)N2CCC3(CC2)CNC(=O)c2ccccc2O3)cc1	-16%
COc1ccc2[nH]c(C[C@@H]3C[C@@H](C(C)C)[C@H](CNC(=O)C4CCC4)C=C3C)nc2n1	11µM*
CN1C(=O)CCC2(CNC(=O)C3CCC3)CCCC=C12 (stereo not drawn)	8%
Cn1ccc2c(C(=O)NCCc3cnc[nH]3)nc(-c3cccc(CO)c3)cc21	i

Compound activity (PubChem)
